# Assays:
# Assay in all cases: DAPPL (digital affinity profiling via proximity ligation, sequencing); 10 mM Tris-HCl pH 7.5, 50 mM NaCl, 1 mM DTT, 4% glycerol, room temperature, 30 min; GST-TFs on glutathione beads, 16-mer random dsDNA library, 0.1% formaldehyde crosslink after washing; high values mean tight binding
# FLI1 = target: T1, FLI1 (Homo sapiens, UniProt Q01543 1-452); details: protein: recombinant; tags: N-terminal GST; dsDNA, one strand shown
# T1 sequence: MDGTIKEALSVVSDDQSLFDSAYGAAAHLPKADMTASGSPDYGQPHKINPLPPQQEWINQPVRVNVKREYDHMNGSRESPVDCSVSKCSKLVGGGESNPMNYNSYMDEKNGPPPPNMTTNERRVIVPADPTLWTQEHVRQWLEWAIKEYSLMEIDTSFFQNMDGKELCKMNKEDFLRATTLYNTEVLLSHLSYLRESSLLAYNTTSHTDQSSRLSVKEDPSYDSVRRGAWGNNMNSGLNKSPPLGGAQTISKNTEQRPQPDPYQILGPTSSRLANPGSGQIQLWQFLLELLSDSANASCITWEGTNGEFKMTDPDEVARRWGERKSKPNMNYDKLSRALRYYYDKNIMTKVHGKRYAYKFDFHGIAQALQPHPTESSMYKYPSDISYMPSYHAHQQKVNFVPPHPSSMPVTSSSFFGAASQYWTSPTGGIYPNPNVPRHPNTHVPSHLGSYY
# Procedure, shortened: (§1)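 GST fusions of human transcription factors were expressed in yeast and captured with glutathione beads. Once given DNA barcodes and pooled alongside a tag-only sample, they were incubated for 30 min at room temperature with 200 nmole of a random double-stranded 16-mer DNA library in Tris/NaCl/DTT/glycerol buffer, then washed, crosslinked (0.1% formaldehyde), proximity-ligated, PCR-amplified and sequenced on an Illumina NextSeq500. The binding signal of each hexamer is its read frequency for a factor divided by its frequency for the tag-only sample.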
# ELK1 = target: T2, ELK1 (Homo sapiens, UniProt P19419 1-428); details: protein: recombinant; tags: N-terminal GST; dsDNA, one strand shown
# T2 sequence: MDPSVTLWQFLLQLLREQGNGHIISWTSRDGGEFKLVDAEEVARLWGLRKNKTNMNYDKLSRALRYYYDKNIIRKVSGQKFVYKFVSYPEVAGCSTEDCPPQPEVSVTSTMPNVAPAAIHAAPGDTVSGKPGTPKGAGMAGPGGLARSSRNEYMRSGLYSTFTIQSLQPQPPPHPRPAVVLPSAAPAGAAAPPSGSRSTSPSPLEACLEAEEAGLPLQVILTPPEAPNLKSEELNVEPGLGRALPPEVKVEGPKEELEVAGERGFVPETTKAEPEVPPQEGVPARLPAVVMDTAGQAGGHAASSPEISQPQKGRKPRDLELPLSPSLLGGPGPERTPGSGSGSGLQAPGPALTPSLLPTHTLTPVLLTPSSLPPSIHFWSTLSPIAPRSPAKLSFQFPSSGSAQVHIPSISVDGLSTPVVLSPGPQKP
# Procedure, shortened: as §1
# GABPA = target: T3, GABPA (Homo sapiens, UniProt Q06546 1-454); details: protein: recombinant; tags: N-terminal GST; dsDNA, one strand shown
# T3 sequence: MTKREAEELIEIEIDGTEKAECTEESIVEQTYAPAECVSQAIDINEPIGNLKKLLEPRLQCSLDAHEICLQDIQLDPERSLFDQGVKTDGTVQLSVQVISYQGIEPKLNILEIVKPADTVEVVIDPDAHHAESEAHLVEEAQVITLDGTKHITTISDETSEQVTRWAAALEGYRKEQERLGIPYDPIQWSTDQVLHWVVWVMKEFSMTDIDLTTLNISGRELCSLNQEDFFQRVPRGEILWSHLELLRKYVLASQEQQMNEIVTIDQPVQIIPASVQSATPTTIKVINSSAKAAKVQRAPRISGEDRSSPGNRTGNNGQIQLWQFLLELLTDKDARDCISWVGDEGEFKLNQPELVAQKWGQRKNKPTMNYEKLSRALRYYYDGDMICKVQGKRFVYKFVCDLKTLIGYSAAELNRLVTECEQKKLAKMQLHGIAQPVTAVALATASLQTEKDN
# Procedure, shortened: as §1
# ERG = target: T4, ERG (Homo sapiens, UniProt P11308 1-479); details: protein: recombinant; tags: N-terminal GST; dsDNA, one strand shown
# T4 sequence: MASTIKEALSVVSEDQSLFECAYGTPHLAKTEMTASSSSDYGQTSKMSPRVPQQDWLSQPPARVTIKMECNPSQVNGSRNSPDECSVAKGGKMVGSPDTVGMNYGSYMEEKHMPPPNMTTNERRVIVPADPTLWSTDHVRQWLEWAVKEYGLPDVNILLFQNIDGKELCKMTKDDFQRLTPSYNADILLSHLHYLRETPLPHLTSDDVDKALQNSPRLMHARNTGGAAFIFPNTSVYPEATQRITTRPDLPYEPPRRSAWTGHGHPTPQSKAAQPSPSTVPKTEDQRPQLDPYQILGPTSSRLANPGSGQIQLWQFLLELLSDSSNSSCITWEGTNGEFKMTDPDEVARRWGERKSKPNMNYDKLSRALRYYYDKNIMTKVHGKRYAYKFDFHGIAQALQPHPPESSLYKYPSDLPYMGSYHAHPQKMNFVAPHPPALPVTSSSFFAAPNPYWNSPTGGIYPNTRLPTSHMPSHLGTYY
# Procedure, shortened: as §1
# ELF1 = ELF1 (Homo sapiens, UniProt P32519 1-619); details: protein: recombinant; tags: N-terminal GST; dsDNA, one strand shown
# ELF1, sequence (P32519 whole entry): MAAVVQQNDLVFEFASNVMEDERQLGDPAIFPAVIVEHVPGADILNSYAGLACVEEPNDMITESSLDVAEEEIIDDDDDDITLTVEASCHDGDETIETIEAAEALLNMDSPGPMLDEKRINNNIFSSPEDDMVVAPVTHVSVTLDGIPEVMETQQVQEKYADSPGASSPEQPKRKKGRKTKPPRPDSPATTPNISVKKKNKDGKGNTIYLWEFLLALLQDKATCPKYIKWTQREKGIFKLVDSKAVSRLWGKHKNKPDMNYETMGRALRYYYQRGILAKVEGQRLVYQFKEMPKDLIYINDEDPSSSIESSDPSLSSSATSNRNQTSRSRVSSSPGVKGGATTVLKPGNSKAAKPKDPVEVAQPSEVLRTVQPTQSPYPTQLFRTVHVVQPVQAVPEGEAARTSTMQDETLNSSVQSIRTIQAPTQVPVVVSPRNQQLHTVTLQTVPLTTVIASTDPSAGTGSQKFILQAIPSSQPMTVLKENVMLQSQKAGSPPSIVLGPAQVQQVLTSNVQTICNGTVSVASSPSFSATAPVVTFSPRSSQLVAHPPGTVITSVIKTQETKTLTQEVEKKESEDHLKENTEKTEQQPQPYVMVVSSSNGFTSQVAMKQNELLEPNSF
# Procedure, shortened: as §1
# EHF = target: T5, EHF (Homo sapiens, UniProt Q9NZC4 1-300); details: protein: recombinant; tags: N-terminal GST; dsDNA, one strand shown
# T5 sequence: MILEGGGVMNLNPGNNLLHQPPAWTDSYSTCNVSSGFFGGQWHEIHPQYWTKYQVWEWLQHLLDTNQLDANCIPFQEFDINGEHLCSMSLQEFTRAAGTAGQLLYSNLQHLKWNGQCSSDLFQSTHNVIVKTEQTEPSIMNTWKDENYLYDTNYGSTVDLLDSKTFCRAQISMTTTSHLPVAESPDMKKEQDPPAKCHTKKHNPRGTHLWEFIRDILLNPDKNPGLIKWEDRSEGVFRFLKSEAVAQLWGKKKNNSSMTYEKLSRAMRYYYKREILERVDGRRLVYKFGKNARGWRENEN
# Procedure, shortened: as §1
# SPI1 = SPI1 (Homo sapiens, UniProt P17947 1-270); details: protein: recombinant; tags: N-terminal GST; dsDNA, one strand shown
# Procedure, shortened: as §1
# SPIB = SPIB (Homo sapiens, UniProt Q01892 1-262); details: protein: recombinant; tags: N-terminal GST; dsDNA, one strand shown
# SPIB, sequence (Q01892 whole entry): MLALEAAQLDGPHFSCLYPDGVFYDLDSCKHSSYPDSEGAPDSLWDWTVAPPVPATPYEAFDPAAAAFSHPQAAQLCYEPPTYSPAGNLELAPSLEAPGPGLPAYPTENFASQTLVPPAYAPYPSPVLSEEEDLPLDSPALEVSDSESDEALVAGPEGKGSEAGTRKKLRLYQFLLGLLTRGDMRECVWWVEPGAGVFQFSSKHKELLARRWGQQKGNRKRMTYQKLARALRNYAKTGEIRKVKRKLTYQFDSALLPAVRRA
# Procedure, shortened: as §1
# ELK3 = target: T6, ELK3 (Homo sapiens, UniProt P41970 1-407); details: protein: recombinant; tags: N-terminal GST; dsDNA, one strand shown
# T6 sequence: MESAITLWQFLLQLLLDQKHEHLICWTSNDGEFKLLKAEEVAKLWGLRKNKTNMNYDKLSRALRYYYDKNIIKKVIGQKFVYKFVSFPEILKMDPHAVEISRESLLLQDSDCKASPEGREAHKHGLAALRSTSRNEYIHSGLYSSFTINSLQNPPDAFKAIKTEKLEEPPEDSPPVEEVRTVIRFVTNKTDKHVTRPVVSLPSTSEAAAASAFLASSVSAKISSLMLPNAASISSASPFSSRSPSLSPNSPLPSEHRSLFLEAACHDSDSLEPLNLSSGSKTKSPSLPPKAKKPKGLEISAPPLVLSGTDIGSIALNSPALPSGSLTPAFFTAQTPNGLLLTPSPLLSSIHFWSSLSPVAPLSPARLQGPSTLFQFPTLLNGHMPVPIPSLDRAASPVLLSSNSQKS
# Procedure, shortened: as §1
# FEV = target: T7, FEV (Homo sapiens, UniProt Q99581 1-238); details: protein: recombinant; tags: N-terminal GST; dsDNA, one strand shown
# T7 sequence: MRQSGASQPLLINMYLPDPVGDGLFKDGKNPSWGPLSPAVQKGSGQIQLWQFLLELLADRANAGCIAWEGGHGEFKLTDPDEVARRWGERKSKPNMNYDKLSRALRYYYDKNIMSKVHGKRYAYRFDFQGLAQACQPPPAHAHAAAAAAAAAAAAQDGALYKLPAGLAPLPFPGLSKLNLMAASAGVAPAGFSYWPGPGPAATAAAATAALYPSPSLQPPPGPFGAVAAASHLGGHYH
# Procedure, shortened: as §1
# ETV5 = ETV5 (Homo sapiens, UniProt P41161 1-510); details: protein: recombinant; tags: N-terminal GST; dsDNA, one strand shown
# ETV5, sequence (P41161 whole entry): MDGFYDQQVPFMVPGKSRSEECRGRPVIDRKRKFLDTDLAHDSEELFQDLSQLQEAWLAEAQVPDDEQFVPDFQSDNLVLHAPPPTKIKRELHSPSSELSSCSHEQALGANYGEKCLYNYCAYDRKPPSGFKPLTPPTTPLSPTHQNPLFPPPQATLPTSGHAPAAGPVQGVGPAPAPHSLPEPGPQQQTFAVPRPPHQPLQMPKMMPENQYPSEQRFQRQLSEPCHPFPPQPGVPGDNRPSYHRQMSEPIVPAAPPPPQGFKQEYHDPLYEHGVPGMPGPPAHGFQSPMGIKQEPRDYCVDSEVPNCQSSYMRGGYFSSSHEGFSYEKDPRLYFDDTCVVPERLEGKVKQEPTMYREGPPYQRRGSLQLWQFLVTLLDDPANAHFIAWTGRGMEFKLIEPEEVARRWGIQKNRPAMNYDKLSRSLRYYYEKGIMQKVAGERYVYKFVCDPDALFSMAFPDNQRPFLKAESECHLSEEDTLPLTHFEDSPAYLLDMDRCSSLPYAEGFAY
# Procedure, shortened: as §1
# HSF1 = HSF1 (Homo sapiens, UniProt Q00613 1-529); details: protein: recombinant; tags: N-terminal GST; chain copies: 3; dsDNA, one strand shown
# HSF1, sequence (Q00613 whole entry): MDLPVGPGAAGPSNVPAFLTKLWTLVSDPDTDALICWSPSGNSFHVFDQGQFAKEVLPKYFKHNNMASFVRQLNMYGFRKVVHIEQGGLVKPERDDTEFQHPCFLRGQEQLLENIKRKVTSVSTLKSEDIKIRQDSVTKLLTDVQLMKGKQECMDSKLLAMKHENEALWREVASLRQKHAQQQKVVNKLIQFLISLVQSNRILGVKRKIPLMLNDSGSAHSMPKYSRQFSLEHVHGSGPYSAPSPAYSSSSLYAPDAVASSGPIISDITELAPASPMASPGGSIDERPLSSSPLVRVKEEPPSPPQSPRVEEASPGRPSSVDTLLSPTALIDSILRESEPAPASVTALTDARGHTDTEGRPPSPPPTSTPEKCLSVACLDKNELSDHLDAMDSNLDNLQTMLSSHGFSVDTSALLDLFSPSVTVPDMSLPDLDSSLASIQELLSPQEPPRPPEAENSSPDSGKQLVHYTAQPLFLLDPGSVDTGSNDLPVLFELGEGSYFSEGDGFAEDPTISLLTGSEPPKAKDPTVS
# Procedure, shortened: as §1
# SPIC = target: T8, SPIC (Homo sapiens, UniProt Q8N5J4 1-248); details: protein: recombinant; tags: N-terminal GST; dsDNA, one strand shown
# T8 sequence: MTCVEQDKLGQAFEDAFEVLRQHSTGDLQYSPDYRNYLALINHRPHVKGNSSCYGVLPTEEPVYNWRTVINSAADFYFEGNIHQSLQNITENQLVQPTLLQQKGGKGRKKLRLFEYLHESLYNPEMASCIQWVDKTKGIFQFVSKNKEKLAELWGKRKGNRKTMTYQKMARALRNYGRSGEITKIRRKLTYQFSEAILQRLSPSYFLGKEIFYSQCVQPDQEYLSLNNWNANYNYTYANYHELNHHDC
# Procedure, shortened: as §1
# ELF4 = ELF4 (Homo sapiens, UniProt Q99607 1-663); details: protein: recombinant; tags: N-terminal GST; dsDNA, one strand shown
# ELF4, sequence (Q99607 whole entry): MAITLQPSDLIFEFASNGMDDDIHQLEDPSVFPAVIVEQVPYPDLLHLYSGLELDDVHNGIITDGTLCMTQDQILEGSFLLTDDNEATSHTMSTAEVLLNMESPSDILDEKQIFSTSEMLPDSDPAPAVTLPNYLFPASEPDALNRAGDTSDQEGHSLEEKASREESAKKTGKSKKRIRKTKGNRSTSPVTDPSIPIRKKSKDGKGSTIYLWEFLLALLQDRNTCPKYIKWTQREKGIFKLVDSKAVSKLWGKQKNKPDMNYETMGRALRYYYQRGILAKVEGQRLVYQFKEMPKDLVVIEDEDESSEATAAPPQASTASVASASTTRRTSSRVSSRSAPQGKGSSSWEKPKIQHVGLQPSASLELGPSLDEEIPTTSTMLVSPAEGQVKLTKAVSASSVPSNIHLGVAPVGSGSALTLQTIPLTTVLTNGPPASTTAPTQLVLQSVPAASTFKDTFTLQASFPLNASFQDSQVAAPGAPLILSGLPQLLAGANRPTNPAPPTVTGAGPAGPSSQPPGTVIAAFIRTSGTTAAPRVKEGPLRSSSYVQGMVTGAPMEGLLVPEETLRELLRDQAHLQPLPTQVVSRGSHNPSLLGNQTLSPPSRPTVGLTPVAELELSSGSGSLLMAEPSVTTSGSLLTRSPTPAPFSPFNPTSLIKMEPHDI
# Procedure, shortened: as §1
# ELK4 = target: T9, ELK4 (Homo sapiens, UniProt P28324-2 1-405); details: protein: recombinant; tags: N-terminal GST; dsDNA, one strand shown
# T9 sequence: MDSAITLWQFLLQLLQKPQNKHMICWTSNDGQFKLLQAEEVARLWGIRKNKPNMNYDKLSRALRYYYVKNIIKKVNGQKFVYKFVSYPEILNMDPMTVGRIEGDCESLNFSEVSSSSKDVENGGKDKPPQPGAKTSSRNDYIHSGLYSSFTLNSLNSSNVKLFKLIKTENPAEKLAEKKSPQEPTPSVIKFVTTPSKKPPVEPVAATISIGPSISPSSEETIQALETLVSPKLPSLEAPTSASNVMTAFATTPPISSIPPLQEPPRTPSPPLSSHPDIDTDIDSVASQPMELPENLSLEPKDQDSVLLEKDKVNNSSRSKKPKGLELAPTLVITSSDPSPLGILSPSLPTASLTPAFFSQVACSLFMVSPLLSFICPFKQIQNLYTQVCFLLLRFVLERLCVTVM
# Procedure, shortened: as §1
# ETV2 = target: T10, ETV2 (Homo sapiens, UniProt O00321 1-342); details: protein: recombinant; tags: N-terminal GST; dsDNA, one strand shown
# T10 sequence: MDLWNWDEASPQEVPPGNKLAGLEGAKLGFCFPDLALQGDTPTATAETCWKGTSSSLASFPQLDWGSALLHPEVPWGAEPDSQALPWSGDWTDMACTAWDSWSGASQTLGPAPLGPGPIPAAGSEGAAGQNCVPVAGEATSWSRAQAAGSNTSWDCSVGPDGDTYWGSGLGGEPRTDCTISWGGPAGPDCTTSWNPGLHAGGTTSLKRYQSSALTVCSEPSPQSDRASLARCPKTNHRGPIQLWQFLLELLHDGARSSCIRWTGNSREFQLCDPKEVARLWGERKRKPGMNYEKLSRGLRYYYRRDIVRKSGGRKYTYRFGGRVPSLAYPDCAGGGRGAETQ
# Procedure, shortened: as §1
# ELF3 = target: T11, ELF3 (Homo sapiens, UniProt P78545 1-371); details: protein: recombinant; tags: N-terminal GST; dsDNA, one strand shown
# T11 sequence: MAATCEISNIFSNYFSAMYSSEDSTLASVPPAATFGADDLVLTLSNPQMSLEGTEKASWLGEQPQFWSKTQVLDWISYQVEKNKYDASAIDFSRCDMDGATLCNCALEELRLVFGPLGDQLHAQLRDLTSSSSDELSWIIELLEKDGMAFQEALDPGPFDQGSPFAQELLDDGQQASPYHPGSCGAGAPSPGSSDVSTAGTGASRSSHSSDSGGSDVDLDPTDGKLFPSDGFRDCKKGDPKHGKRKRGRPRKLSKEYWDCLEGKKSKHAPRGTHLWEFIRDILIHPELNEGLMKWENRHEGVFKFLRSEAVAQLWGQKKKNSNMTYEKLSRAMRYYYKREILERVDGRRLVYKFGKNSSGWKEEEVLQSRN
# Procedure, shortened: as §1
# ETV1 = ETV1 (Homo sapiens, UniProt P50549 1-477); details: protein: recombinant; tags: N-terminal GST; dsDNA, one strand shown
# ETV1, sequence (P50549 whole entry): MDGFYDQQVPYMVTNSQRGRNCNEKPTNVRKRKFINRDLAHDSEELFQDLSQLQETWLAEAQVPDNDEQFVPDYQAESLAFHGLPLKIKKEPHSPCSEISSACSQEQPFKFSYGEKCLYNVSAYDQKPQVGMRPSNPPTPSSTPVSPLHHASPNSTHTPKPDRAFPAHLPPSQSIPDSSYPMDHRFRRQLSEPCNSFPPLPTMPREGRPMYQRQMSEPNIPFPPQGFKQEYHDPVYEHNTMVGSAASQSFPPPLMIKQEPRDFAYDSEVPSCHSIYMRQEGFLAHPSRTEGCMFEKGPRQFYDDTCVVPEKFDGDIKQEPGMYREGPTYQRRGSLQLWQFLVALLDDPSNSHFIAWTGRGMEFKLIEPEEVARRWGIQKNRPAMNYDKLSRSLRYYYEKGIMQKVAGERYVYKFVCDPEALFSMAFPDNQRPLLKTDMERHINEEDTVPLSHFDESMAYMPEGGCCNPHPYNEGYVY
# Procedure, shortened: as §1
sequence,measurement,setting,value
ATGTCC,binding signal,FLI1,"1.56 fold enrichment (6-mer frequency, TF over GST control)"
same,binding signal,ELK1,"1.53 fold enrichment (6-mer frequency, TF over GST control)"
same,binding signal,GABPA,"1.54 fold enrichment (6-mer frequency, TF over GST control)"
same,binding signal,ERG,"1.75 fold enrichment (6-mer frequency, TF over GST control)"
same,binding signal,ELF1,"1.58 fold enrichment (6-mer frequency, TF over GST control)"
same,binding signal,EHF,"1.54 fold enrichment (6-mer frequency, TF over GST control)"
same,binding signal,SPI1,"1.35 fold enrichment (6-mer frequency, TF over GST control)"
same,binding signal,SPIB,"1.55 fold enrichment (6-mer frequency, TF over GST control)"
same,binding signal,ELK3,"1.75 fold enrichment (6-mer frequency, TF over GST control)"
same,binding signal,FEV,"1.84 fold enrichment (6-mer frequency, TF over GST control)"
same,binding signal,ETV5,"1.62 fold enrichment (6-mer frequency, TF over GST control)"
same,binding signal,HSF1,"1.03 fold enrichment (6-mer frequency, TF over GST control)"
same,binding signal,SPIC,"1.54 fold enrichment (6-mer frequency, TF over GST control)"
same,binding signal,ELF4,"1.51 fold enrichment (6-mer frequency, TF over GST control)"
same,binding signal,ELK4,"1.57 fold enrichment (6-mer frequency, TF over GST control)"
same,binding signal,ETV2,"1.77 fold enrichment (6-mer frequency, TF over GST control)"
same,binding signal,ELF3,"1.85 fold enrichment (6-mer frequency, TF over GST control)"
same,binding signal,ETV1,"1.66 fold enrichment (6-mer frequency, TF over GST control)"
